Shiga inhibitor: inhibitors of Shiga toxin in Vero cells. Vero cells, Shiga toxin protein synthesis inhibition reporter. inhibition, % at 38.7 µM. 290,000 tested, 9.2% active. AID 2315; in the data active = inhibition mostly above about 28%, no sharp cut-off; inactive = mostly below about 43%; also: 0% is about no effect
Pf growth 48h: P. falciparum growth inhibition at 48 hours (one generation) | 310,000 tested, 5.9% active | Potency, µM (highest dose often 28.7 µM), for the others: top-dose activity change, negative = inhibition, actives largely listed as inhibitors | P. falciparum luciferase growth in erythrocytes, 48 h; also: potency is read from the fitted curve at half-maximal effect; % is scaled to controls: 0 for no effect and ±100 for the full control effect
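Growth was read as firefly luciferase luminescence after a 48 h, 37 C, 5% CO2 exposure of compounds to reporter-bearing P. falciparum cultures (0.1% parasitemia, 2% hematocrit final) in Albumax-supplemented RPMI 1640.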
Pf growth 96h: P. falciparum growth inhibition at 96 hour, primary screen for plastid delayed-death inhibitors; Potency, µM (doses to about 28.7 µM), inactives show top-dose activity change, negative = inhibition, actives largely listed as inhibitors; P. falciparum luciferase reporter growth, 96 h; 320,000 tested, 6.9% active; also: potency is read from the fitted curve at half-maximal effect; % is scaled to controls: 0 for no effect and ±100 for the full control effect
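Readout is luminescence from an integrated firefly luciferase in P. falciparum. Red cells, 2% hematocrit and 0.05% parasitemia final, were cultured with compound through two parasite generations (96 hours) at 37 C, 5% CO2.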
CHX counter: counter-screen hit for Shiga toxin inhibitors, cycloheximide; cell reporter, cycloheximide protein synthesis inhibition counterscreen; max response, %; 300,000 tested, 12% active; in the data active = max response mostly above about 13%, no sharp cut-off; inactive = mostly below about 14%; also: read at 38.3 µM for the half of the compounds with a filed dose; 0% is about no effect
MARV entry inh: blocks Marburg virus binding to or entry into cells | Marburg virus pseudotyped entry inhibition, cell reporter | Potency, µM (titrated, usually from 37.8 µM), for inactives: at the top dose activity change, negative = inhibition, hits mostly inhibitors | 300,000 tested, 1.8% active; calls by dose curve; tested in HEK293 cells; also: potency is read from the fitted curve at half-maximal effect; % is scaled to controls: 0 for no effect and ±100 for the full control effect
LASV entry inh: inhibitors of Lassa virus binding or cell entry | Lassa virus pseudotype entry inhibition, cell reporter | Potency, µM (top dose mostly 37.9 µM), inactives show top-dose activity change, negative = inhibition, most hits filed as inhibitors | 300,000 tested, 1.2% active; calls by dose curve; tested in HEK293 cells; also: potency is read from the fitted curve at half-maximal effect; % is scaled to controls: 0 for no effect and ±100 for the full control effect; nearly all actives have a fitted effect of over 50% in size
* = called active by the depositor; i = inactive; ? = inconclusive; nt = no result given; ! = not active in a repeat; [ ] = remark or other dose. Hits are enriched below; roughly 19% of the tested compounds scored in any of these assays. Unless noted, calls follow the shape of the dose curve; as a rule, active = well fitted inhibition curve with a large enough effect; inconclusive = small, poorly fitted or top-dose-only effect, or another doubt; inactive = no such curve, though single readings can be large or run the other way.

SMILES	Shiga inhibitor	Pf growth 48h	Pf growth 96h	CHX counter	MARV entry inh	LASV entry inh
Cc1ccc(C(=O)NC(=S)Nc2cccc3nsnc23)cc1	-22.3	?	-16.6%	-2.2	6.4%	?
Cc1ccc2c(COC(=O)C3=COCCO3)cc(=O)oc2c1	89.2*	nt	?	64.0*	?	?
O=C(NC(=S)NCC1CCCO1)c1ccc(Cl)cc1Cl (configuration not stated)	56.1*	7.1%	?	16.0*	?	-2.9%
CCOc1ccc(NC(=O)Cc2ccccc2)c([N+](=O)[O-])c1	3.9	39.9%	?	9.8	?	4.2%
CCOC(=O)C1(Cc2ccc(OC)cc2)CCN(C(=O)c2sc(C)nc2C)CC1	18.2	-8.5%	8.7%	-0.7	nt	nt
CCOC(=O)c1c(C)sc2c1N(C(=O)CCl)c1cc(Cl)ccc1S2	-18.9	?	14.7µM*	-5.3	?	?
C=C1c2ccccc2O[C@H](C(=O)OCC)[C@@H]1CC(C)(C)c1ccccc1	i	nt	nt	1.4	nt	nt
COc1ccc2oc(=O)c(-c3cn4ccc(C)cc4n3)cc2c1	27.7	60.5%	?	23.5*	-0.1%[46.1 µM]	18.0%
Cc1ccc([N+](=O)[O-])cc1NC(=O)c1ccccc1	-4.8	11.3%	2.08µM*	-3.6	-0.5%[46.1 µM]	0.4%
O=C1Nc2ccccc2C1(O)Cc1ccccn1 (configuration not stated)	-1.1	28.0%	0.0%	-1.7	3.0%[46.1 µM]	20.3%
O=C1COc2ccc(C(=O)COC(=O)CCSc3ccccc3)cc2N1	24.1	10.4%	117.0%	-2.0	nt	nt
Cn1c(N)c(C(=O)NCc2ccccc2)sc1=S	2.5	-2.8%	9.2%	-2.9	?	-2.6%
O=C(Nc1nc2ccc(S(=O)(=O)N3CCCC3)cc2s1)c1cccs1	-1.8	7.8%	29.2%	2.3	?	1.3%
COc1cccc(C(=O)NC2C(=O)N3C(C(=O)O)=C(COC(C)=O)CSC23)c1 (configuration not stated)	nt	2.7%	-19.6%	nt	nt	nt
O=C(c1ccc(COc2c(F)c(F)c(F)c(F)c2F)o1)N1CCOCC1	10.4	5.0%	13.1µM*	-2.0	-24.1%	-26.5%
COC(=O)[C@]1(Cc2ccccc2)N[C@H](c2ccc(-c3cc(C(C)=O)cs3)cc2)[C@@H]2C(=O)N(C)C(=O)[C@@H]21	nt	9.28µM*	?	nt	nt	nt
CCN(CC(=O)Nc1ccc([N+](=O)[O-])cc1OC)c1ccccc1	23.2	?	9.28µM*	-4.2	?	?
O=C(Nc1cccnc1)c1cc(-c2cccs2)on1	-4.7	234.5%	10.4µM*	0.9	-9.7%	-7.1%[14.3 µM]
CC(=O)c1cccc(NC(=O)NC2CCCCC2)c1	16.7	nt	?	16.3	28.1%	?
CCOc1cc(S(=O)(=O)NCc2ccncc2)ccc1Cl	1.6	-41.3%[5.75 µM]	14.9%	-3.2	?	?
CC1=CC(C)=Nc2ccc(C)cc2N1	93.8*!	148.1%	-9.4%	27.3*	7.6%	?
O=C1c2ccccc2-c2ccc(C(=O)N3CCCCC3)cc21	153.4	60.8%	-22.9%	31.0*	?	-1.6%
O=C(COC(=O)CCc1ccccc1)Nc1ccccc1OC(F)F	-6.5	-7.5%	39.1%	-1.7	-3.2%[46.1 µM]	14.0%
O=C1C=C(c2ccccc2)CO1	nt	nt	nt	nt	?	12.5%
O=C(OCC(=O)N1CCOCC1)c1ccc(O)cc1	25.2	41.3%	56.4%	-1.0	?	7.2%[46.1 µM]
SMILES	Shiga inhibitor	Pf growth 48h	Pf growth 96h	CHX counter	MARV entry inh	LASV entry inh
CCC(Sc1nc(C)cc(=O)[nH]1)C(=O)Nc1nc(-c2ccccc2)cs1 (configuration not stated)	83.1	-8.8%	nt	31.0*	3.5%	-11.9%
c1cc2c(cc1C1=NNC(=NC3CC3)SC1)OCCO2	-19.7	-57.1%	-44.0%	-7.6	0.326µM*	0.291µM*
COc1ccc([C@H]2CC(=O)C=C(c3cc(C=O)ccc3OC)C2)cc1OC	nt	-14.2%	-1.6%	nt	nt	nt
COc1cc(OC)cc(C(=O)NCCNC(=O)c2ccco2)c1	9.5	19.0%	7.6%	-1.5	7.1%	8.3%
COc1ccc(NC(=O)c2cccn(CC=C(C)C)c2=O)cc1	57.6*	169.2%	39.5%	40.4*	-13.8%[46.1 µM]	1.6%
C[C@@H](C(=O)NC1CCCC1)N1C(=O)N2CCc3c([nH]c4ccccc34)[C@@]2(C)C1=O	-0.7	3.6%	53.9%	2.3	nt	nt
CCNC(=O)CN(c1ccc(Cl)cc1)S(=O)(=O)c1ccccc1	28.6	5.1%	nt	-1.9	1.16µM*	?
Cc1ccc2nc(N3CCN(C)CC3)[nH]c2c1	67.4*	99.4%	?	48.0*	?	1.1%
O=C(O)c1ccccc1C(=O)c1cccs1	-7.3	1.9%	-4.4%	-2.7	14.9%	12.6%
COc1cc(/C=N/N2CCN(Cc3ccc(Cl)cc3)CC2)cc(Br)c1O	nt	-16.1%	-18.8%	-1.6	nt	nt
COc1ccc(CNCc2ccncc2)cc1OC	-7.5	?	10.4µM*	2.3	1.8%	16.4%
CN(c1ccccc1C(=O)O)S(=O)(=O)c1ccc2c3c(cccc13)C(=O)N2	-2.7	8.1%	11.7µM*	-1.2	-4.7%	1.3%
CCn1c(COc2ccccc2)nnc1SCC(=O)Nc1ccc(N2CCOCC2)cc1	20.7	?	-0.7%	0.5	8.1%	0.1%
CCOc1ccccc1NC(=O)NCc1ccccc1F	-3.6	0.0%	0.8%	9.1	nt	nt

Source: PubChem
